Measured values taken from PubChem BioAssay (NCATS).
Inconclusive results are not listed. Active and inactive are the calls of the source. Unless noted, calls come from the whole dose curve.

Tests used:
[1] = Cell Viability - BJ (AID 421); settings: BJ fibroblast viability, qHTS;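 note: potency is the fitted concentration of half-maximal effect; cells exposed to compound for 40 hours at 37 °C before readout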
In short: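 Cytotoxicity in human BJ foreskin fibroblasts is scored as loss of cellular ATP after a 40-hour exposure, measured by luciferase luminescence. Controls are DMSO and 100 uM tamoxifen.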

[2] = Cell Viability - Jurkat (AID 426;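 active = dose-dependent loss of cell ATP signal giving a full or clear fitted curve, ranked by lower potency value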; note: potency is the fitted concentration of half-maximal effect); settings: qHTS
In short: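 qHTS, 1536-well; Jurkat E6-1, 5000 cells/well, complete medium; cpd 40 hr, 37 °C; CellTiter-Glo 20 min RT; luminescence. AC50 by Hill fit.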

[3] = Cell Viability - Hek293 (AID 427;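 active = compounds whose dose-response curve shows a full or clear partial loss of cell viability, called from curve shape rather than a numeric limit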;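 note: potency is the fitted concentration of half-maximal effect; cells exposed to compound for 40 hours at 37 °C before reading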); settings: qHTS
In short: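 qHTS, human embryonic kidney (adenovirus-transformed) cells; 40 hr cpd, 37 °C; CellTiter-Glo ATP luminescence. Norm: DMSO = 0, 100 uM tamoxifen = 100% inhibition. Hill-fit AC50.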

[4] = Cell Viability - HepG2 (AID 433); settings: qHTS;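 note: potency is the fitted concentration of half-maximal effect; potency for ATP loss meaning cytotoxicity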
In short: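 Read-out is luciferase-based quantitation of cellular ATP as a measure of viable HepG2 cells after 40 h treatment at 37 °C. Signal decrease is scaled between DMSO-only and 100 uM tamoxifen controls, with AC50 fitted by the Hill equation.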

[5] = Cell Viability - MRC5 (AID 434); settings: MRC5 lung fibroblast viability, qHTS;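 note: potency is the fitted concentration of half-maximal effect; potency reflects cytotoxicity seen as loss of intracellular ATP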
In short: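 MRC5 normal human lung fibroblasts (1500/well) were treated with compounds for 40 hr at 37 °C in complete medium, and viable cells were measured as intracellular ATP by CellTiter-Glo luminescence. AC50 came from Hill fits, normalized to DMSO and 100 uM tamoxifen.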

[6] = Cell Viability - SK-N-SH (AID 435); settings: SK-N-SH neuroblastoma cell viability qHTS;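 note: potency is the fitted concentration of half-maximal effect; compound exposure lasted 40 h at 37 °C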
In short: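 Luminescent ATP signal served as the viability read-out after 40 hours of compound treatment of human neuroblastoma SK-N-SH cells. Concentration-response data, scaled between DMSO and 100 uM tamoxifen, gave AC50 values by standard Hill modeling.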

[7] = molecular target: Mitogen-activated protein kinase 10 (Mus musculus) (UniProt Q61831); assay: JNK3 AlphaScreen Assay (AID 530; active = well fitted curve in either direction with a large enough effect, not every such curve was filed as active;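 note: kinase came from lysate of stimulated human HepG2 cells; signal reports phosphorylation of biotinylated GST-cJun 1-79 at Ser73 with 10 µM ATP; % is set by controls: 0 for no effect and ±100 for the full control effect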); settings: JNK3 lysate, c-Jun phosphorylation; series mostly up to 57.1 µM
In short: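 Inhibitors reduce antibody binding to phosphorylated biotin-cJun, lowering AlphaScreen luminescence. Lysates from HepG2 cells pre-activated by IL-1beta plus TNF-alpha supplied JNK3; compounds were titrated.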

[8] = Cell Viability - N2a (AID 540; active = well fitted curve in the direction sought with a large enough effect; an effect the other way counts as inactive or inconclusive;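 note: plate controls were DMSO alone for no effect and tamoxifen control for full effect; nearly all actives have a fitted effect of over 45% in size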); settings: N2a mouse neuroblastoma cell viability; activity change, negative = cytotoxicity: at 92.2 µM (top of the series)
In short: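 Luminescent ATP signal (CellTiter-Glo, 20 min at room temperature) served as the viability read-out after N2a cells were treated with compounds for 40 hours at 37 °C. Concentration-response data were fitted to the Hill equation for AC50.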

[9] = Cell Viability - NIH 3T3 (AID 541; active = well fitted curve in the direction sought with a large enough effect; an effect the other way counts as inactive or inconclusive;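 note: plate controls were DMSO alone for no effect and tamoxifen positive control for full effect; nearly all actives have a fitted effect of over 25% in size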); settings: NIH 3T3 cell viability, qHTS; activity change, negative = cytotoxicity: at 92.2 µM (top of the series)
In short: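 Luminescent ATP signal (CellTiter-Glo) served as the viability read-out after NIH 3T3 cells were exposed to compounds over a concentration range for 40 hr at 37 °C. Hill-equation modelling of concentration-response data gave AC50.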

[10] = Cell Viability - HUV-EC-C (AID 542; active = well fitted curve in the direction sought with a large enough effect; an effect the other way counts as inactive or inconclusive; note: % is set by controls: 0 for no effect and ±100 for the full control effect; nearly all actives have a fitted effect of over 35% in size); settings: HUV-EC-C endothelial cell viability, qHTS; series mostly up to 92.2 µM
In short: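 qHTS cytotoxicity: HUV-EC-C, 1000 cells/well, 5 hr settle, compound 40 hr 37 °C, CellTiter-Glo, luminescence. AC50 via Hill equation.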

NCCCCCCN
inactive: Potency [1] > 92 µM | Potency [2] > 92 µM | Potency [3] > 92 µM | Potency [4] > 92 µM | Potency [5] > 92 µM | Potency [6] > 92 µM | outcome [7] | activity change, negative = cytotoxicity [8] -4.05% | Potency [9] | Potency [10]

COc1ccc(OC)cc1
inactive: Potency [1] > 92 µM | Potency [2] > 92 µM | Potency [3] > 92 µM | Potency [4] > 92 µM | Potency [5] > 92 µM | Potency [6] > 92 µM | outcome [7] | activity change, negative = cytotoxicity [8] 0.243% | Potency [9] | Potency [10]

CCCCOCCOCCSC#N
inactive: Potency [1] > 92 µM | Potency [2] > 92 µM | Potency [3] > 92 µM | Potency [4] > 92 µM | Potency [5] > 92 µM | Potency [6] > 92 µM | outcome [7] | activity change, negative = cytotoxicity [8] 0.328% | Potency [9] | Potency [10]

C=CCCCCCCC=C
inactive: Potency [1] > 92 µM | Potency [2] > 92 µM | Potency [3] > 92 µM | Potency [4] > 92 µM | Potency [5] > 92 µM | Potency [6] > 92 µM | outcome [7] | activity change, negative = cytotoxicity [8] -4.21% | Potency [9] | Potency [10]

Cc1ccccc1C(=O)O
inactive: Potency [1] > 92 µM | Potency [2] > 92 µM | Potency [3] > 92 µM | Potency [4] > 92 µM | Potency [5] > 92 µM | Potency [6] > 92 µM | outcome [7] | activity change, negative = cytotoxicity [8] -16.3% | Potency [9] | Potency [10]

CCCCC(CC)CNCC(CC)CCCC (stereo not given)
inactive: Potency [1] > 92 µM | Potency [2] > 92 µM | Potency [3] > 92 µM | Potency [4] > 92 µM | Potency [5] > 92 µM | Potency [6] > 92 µM | outcome [7] | activity change, negative = cytotoxicity [8] -7.79% | Potency [9] | Potency [10]

CC(C)(C)OCC1CO1 (stereo not given)
inactive: Potency [1] > 92 µM | Potency [2] > 92 µM | Potency [3] > 92 µM | Potency [4] > 92 µM | Potency [5] > 92 µM | Potency [6] > 92 µM | outcome [7] | activity change, negative = cytotoxicity [8] 3.76% | Potency [9] | Potency [10]

Cc1c(N)cccc1[N+](=O)[O-]
inactive: Potency [1] > 92 µM | Potency [2] > 92 µM | Potency [3] > 92 µM | Potency [4] > 92 µM | Potency [5] > 92 µM | Potency [6] > 92 µM | outcome [7] | activity change, negative = cytotoxicity [8] 3.87% | Potency [9] | Potency [10]

CNc1ccccc1
inactive: Potency [1] > 92 µM | Potency [2] > 92 µM | Potency [3] > 92 µM | Potency [4] > 92 µM | Potency [5] > 92 µM | Potency [6] > 92 µM | outcome [7] | activity change, negative = cytotoxicity [8] -12.9% | Potency [9] | Potency [10]

O=Cc1cccc(Br)c1
inactive: Potency [1] > 92 µM | Potency [2] > 92 µM | Potency [3] > 92 µM | Potency [4] > 92 µM | Potency [5] > 92 µM | Potency [6] > 92 µM | outcome [7] | activity change, negative = cytotoxicity [8] 0.0642% | Potency [9] | Potency [10]

c1ccc2n[nH]nc2c1
inactive: Potency [1] > 92 µM | Potency [2] > 92 µM | Potency [3] > 92 µM | Potency [4] > 92 µM | Potency [5] > 92 µM | Potency [6] > 92 µM | outcome [7] | activity change, negative = cytotoxicity [8] -2.18% | Potency [9] | Potency [10]

Nc1cccc(C(F)(F)F)c1
inactive: Potency [1] > 92 µM | Potency [2] > 92 µM | Potency [3] > 92 µM | Potency [4] > 92 µM | Potency [5] > 92 µM | Potency [6] > 92 µM | outcome [7] | activity change, negative = cytotoxicity [8] 0.982% | Potency [9] | Potency [10]

Cc1ccccc1Br
inactive: Potency [1] > 92 µM | Potency [2] > 92 µM | Potency [3] > 92 µM | Potency [4] > 92 µM | Potency [5] > 92 µM | Potency [6] > 92 µM | outcome [7] | activity change, negative = cytotoxicity [8] -5.14% | Potency [9] | Potency [10]

Nc1cccc(O)c1
inactive: Potency [1] > 92 µM | Potency [2] > 92 µM | Potency [3] > 92 µM | Potency [4] > 92 µM | Potency [5] > 92 µM | Potency [6] > 92 µM | outcome [7] | activity change, negative = cytotoxicity [8] 4.14% | Potency [9] | Potency [10]

NC=O
inactive: Potency [1] > 92 µM | Potency [2] > 92 µM | Potency [3] > 92 µM | Potency [4] > 92 µM | Potency [5] > 92 µM | Potency [6] > 92 µM | outcome [7] | activity change, negative = cytotoxicity [8] 1.82% | Potency [9] | Potency [10]

CC(CCl)OC(C)CCl (stereo not given)
inactive: Potency [1] > 92 µM | Potency [2] > 92 µM | Potency [3] > 92 µM | Potency [4] > 92 µM | Potency [5] > 92 µM | Potency [6] > 92 µM | outcome [7] | activity change, negative = cytotoxicity [8] 2.8% | Potency [9] | Potency [10]

C=C(C)C(=O)OCC(C)C
inactive: Potency [1] > 92 µM | Potency [2] > 92 µM | Potency [3] > 92 µM | Potency [4] > 92 µM | Potency [5] > 92 µM | Potency [6] > 92 µM | outcome [7] | activity change, negative = cytotoxicity [8] 1.04% | Potency [9] | Potency [10]
